Most compounds without a hit are left out; they make up all but 19% or so of the library.
DT40 TDP1 CPT: DT40-hTDP1 cell growth loss with CPT. chicken DT40 Tdp1-/-;hTDP1 cells + 20 nM CPT, ATP luminescence, 48 h. Potency, µM (series often up to 46.2 µM), hits mostly inhibitors. hit rate 12% among 420,000. AID 686979; note: nearly all actives have a fitted effect of over 55% in size
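Cell growth measured by CellTiter-Glo luminescence after a minimum 48 h, 37 C compound exposure with 20 nM CPT in Tdp1-knockout DT40 cells stably expressing hTDP1, seeded 400/well; qHTS titration format.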
ELG1 DNA repair: inhibitors of ELG1-dependent DNA repair in HEK293T cells. HEK293T ELG1-luciferase reporter, luminescence, 16 h; DNA damage induced by 5-fluorouridine. Potency, µM (doses to about 46.1 µM), actives largely listed as inhibitors. hit rate 2.3% among 330,000; note: nearly all actives have a fitted effect of over 55% in size
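DMSO vehicle served as the neutral condition. Each well held 2,000 cells given 5-fluorouridine plus compound; after 16 hr at 37 °C/5% CO2, ONE-Glo was added and luciferase measured 30 min later.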
Giardia kill: Giardia lamblia killing; hit rate 0.15% among 340,000; Giardia lamblia trophozoite viability; activity change, % at 7.66 µM, hits read low; AID 540267; in the data active = activity change below about -80%; inconclusive = between about -30% and that limit;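 note: parasites exposed to compound for two days anaerobically before the ATP read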
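ATP-content bioluminescence gauges trophozoite survival. Cells (100/well) receive compound and incubate anaerobically for 48 hrs at 37 deg C; detection reagent follows for 15-30 min at room temperature.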
IL-1B inflam inh: inhibitors of inflammasome signaling (IL-1 beta secretion); activity change, % at 57.5 µM; AID 743279; THP-1 LPS/ATP IL-1B secretion, AlphaLISA, 16 h; active compounds read low; hit rate 4.7% among 360,000; in the data active = activity change below about -50%; inconclusive = mostly about -30% to -49%
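Secreted IL-1B measured by AlphaLISA bead assay after 16 h compound exposure of THP-1 cells; compounds (final up to 57.5 uM) added 1 h before LPS (250 ng/mL) and ATP (1.25 mM) stimulation; lower signal means less secretion.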
TDP1 cell noCPT: qHTS for Inhibitors of human tyrosyl-DNA phosphodiesterase 1 (TDP1): qHTS in cells in absence of CPT. Potency, µM (top dose mostly 46.2 µM), hits mostly inhibitors. DT40 Tdp1-/- hTDP1 cells, no CPT, ATP luminescence, 48 h. hit rate 15% among 420,000; note: nearly all actives have a fitted effect of over 55% in size
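No-CPT arm: Tdp1-/-;hTDP1 DT40 cells (400/well) plus compounds, incubated ≥48 hr at 37 °C. Readout CellTiter-Glo luminescence.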
TDP1 block: inhibitors of human tyrosyl-DNA phosphodiesterase TDP1. Potency, µM (top dose mostly 130 µM), usual class: inhibitors. AID 485290. recombinant TDP1, AlphaScreen DNA substrate cleavage. Q9NUW8. hit rate 0.28% among 350,000; note: nearly all actives have a fitted effect of over 40% in size
Target sequence (Q9NUW8 whole entry, looked up): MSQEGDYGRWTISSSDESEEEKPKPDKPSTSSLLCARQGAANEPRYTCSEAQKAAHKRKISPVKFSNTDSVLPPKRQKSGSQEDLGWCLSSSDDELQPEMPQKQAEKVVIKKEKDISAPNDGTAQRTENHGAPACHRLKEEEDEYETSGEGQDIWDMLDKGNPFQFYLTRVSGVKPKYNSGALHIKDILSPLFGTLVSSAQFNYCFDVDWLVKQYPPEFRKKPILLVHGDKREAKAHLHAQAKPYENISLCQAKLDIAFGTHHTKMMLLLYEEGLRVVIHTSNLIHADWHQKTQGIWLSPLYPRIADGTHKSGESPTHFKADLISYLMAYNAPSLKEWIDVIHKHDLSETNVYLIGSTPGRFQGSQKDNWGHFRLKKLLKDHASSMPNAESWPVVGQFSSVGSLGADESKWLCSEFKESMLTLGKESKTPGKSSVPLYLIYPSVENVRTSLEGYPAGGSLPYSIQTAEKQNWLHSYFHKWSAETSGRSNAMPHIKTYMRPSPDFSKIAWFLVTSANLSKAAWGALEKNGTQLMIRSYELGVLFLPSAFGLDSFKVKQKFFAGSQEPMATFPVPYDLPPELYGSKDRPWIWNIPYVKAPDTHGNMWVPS
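Recombinant human Tdp1 (E. coli-expressed, 1 nM final) preincubated with compounds 15 min at room temperature, then 5'-biotin/3'-phosphotyrosine-FITC DNA substrate (15 nM final) added for 5 min. AlphaScreen beads (10 ug/ml final) added 10 min; cleavage lowers signal.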
Hits are given with their value; i = inactive; ? = inconclusive; nt = not tested or not shown; [ ] = remark or other dose. Unless noted, calls come from the whole dose curve; as a rule, active = well fitted curve in the direction sought with a large enough effect; inconclusive = small, poorly fitted or top-dose-only effect, or another doubt; inactive = no such curve, though single readings can be large; an effect the other way counts as inactive or inconclusive.

SMILES	DT40 TDP1 CPT	ELG1 DNA repair	Giardia kill	IL-1B inflam inh	TDP1 cell noCPT	TDP1 block
Cc1onc(-c2ccccc2)c1C(=O)N1CCN(c2ncccc2C(F)(F)F)CC1	23µM	i	i	i	?	i
Cc1ccc2oc(C(=O)NCC(c3ccco3)N(C)C)c(C)c2c1 (stereo not given)	?	?	i	i	4.1µM	i
CCOc1cc(/C=C(\C#N)C(=O)Nc2ccc(C)cc2)ccc1OCc1cc(=O)n2nc(CC)sc2n1	i	nt	nt	nt	i	i
Cc1cc(C(=O)OCC(=O)N2CCc3ccccc32)ccc1[N+](=O)[O-]	i	?	i	i	i	i
Nc1[nH]c(C(=O)c2ccccc2)c(-c2cccnc2)c1C(=O)NCCc1ccc(Cl)cc1Cl	?	nt	nt	i	?	nt
CCSc1nc2ccccc2n1CC(=O)OC	i	i	i	i	i	i
Cc1cn2c(=O)cc(COc3cccc(NC(=O)c4ccc(C(C)(C)C)cc4)c3)nc2s1	16µM	nt	nt	nt	16µM	i
CC(CN(C)Cc1nc(Cc2cccc(C(F)(F)F)c2)no1)CN1CCCC1 (stereo not given)	21µM	i	i	i	23µM	i
O=C(c1ccc2c(c1)N(Cc1cccc(Cl)c1)C(=O)c1ccccc1S2=O)N1CCC(Cc2ccccc2)CC1 (stereo not given)	3.3µM	nt	nt	nt	4.6µM	i
CCN1CCN(c2ccc(NC(=O)COc3ccc(Cl)cc3C)cc2)CC1	18µM	?	?	i	?	i
CC(C)(C)OC(=O)NCc1nnc(C(C(=O)OCc2ccccc2)c2ccccc2)s1 (stereo not given)	nt	nt	nt	nt	nt	i
CCOC(=O)Cc1csc(NS(=O)(=O)c2ccc(SC)cc2)n1	i	i	i	i	i	i
CCc1nc2ccc(C(=O)NC3CCN(Cc4ccccc4)CC3)cn2c1N(CC)Cc1cccc(Br)c1	15µM	nt	nt	-102	12µM	nt
CCOC(=O)C1CCCN(CC(O)COCc2ccccc2OC)C1 (stereo not given)	i	i	i	i	i	nt
COCCCn1c(C)nnc1-c1cnn(-c2ccccc2)c1N	i	i	i	i	i	i
O=C(Nc1cccc(C(F)(F)F)c1)c1cc(-c2ccc(Cl)cc2)on1	?	nt	nt	nt	?	i
Cn1c(/C(C#N)=C/c2ccc(-c3ccc(S(N)(=O)=O)cc3)o2)nc2ccccc21	13µM	?	i	i	15µM	i
COc1cccc(NC(=O)C2CCCO2)c1 (stereo not given)	i	i	i	i	i	nt
CN(C)CCCN(C(=O)c1ccco1)c1nc2c(F)cccc2s1	?	?	i	i	?	i
O=S(=O)(c1ccccc1)c1nc(-c2ccco2)oc1N1CCCCC1	i	i	i	i	?	i
C/C(=N\OCC(=O)OC(C)C(=O)Nc1ccc(C(N)=O)cc1)c1ccc2c(c1)OCO2 (stereo not given)	i	i	i	i	i	i
O=C1c2ccccc2NC(c2cccc([N+](=O)[O-])c2)N1O (stereo not given)	20.6µM	?	i	i	?	nt
COc1cccc(C(=O)Nc2ccc(NC(=O)c3ccc(C(C)(C)C)cc3)cc2)c1	16µM	nt	nt	nt	10µM	i[2.28 µM]
CC(C)N1C(=O)CCC1C(=O)NCc1ccccc1Cl (stereo not given)	i	i	i	i	i	i
Fc1ccc(NC(=S)Nc2ccc3nccnc3c2)cc1	16µM	i	i	i	18µM	i
SMILES	DT40 TDP1 CPT	ELG1 DNA repair	Giardia kill	IL-1B inflam inh	TDP1 cell noCPT	TDP1 block
N#CCCn1c(=O)cnc2cnc(OCc3ccccc3)nc21	i	nt	nt	nt	?	nt
NC(CSSCC(N)C(=O)O)C(=O)O (stereo not given)	nt	nt	nt	nt	nt	i
COc1ccc(C(=O)C(CN2CCCC2)c2ccccc2)cc1 (stereo not given)	4µM	16µM	i	-109	3.2µM	i
Cc1csc(NC(=O)CCCNC(=O)c2ccc(Cl)cc2)n1	i	?	i	i	i	i
CCN(CC)S(=O)(=O)c1ccc(Cl)c(NC(=O)COC(=O)c2nc3nc(C)cc(C)n3n2)c1	i	i	i	i	i	i
Cc1nc2sc(C(c3cccs3)N3CCN(Cc4ccccc4)CC3)c(O)n2n1 (stereo not given)	23.1µM	i	i	i	i	nt
COc1ccc(CNC(=O)c2cnc3sc(N4CCC(C)CC4)nn3c2=O)c(OC)c1	i	nt	nt	nt	i	i
COc1cc2ccnc(C=O)c2cc1OC	4.6µM	nt	nt	i	2.6µM	nt
CSCC[C@H](NC(=O)[C@@H]1Cc2c([nH]c3ccccc23)C2c3ccccc3C(=O)N21)C(=O)NCC1CCCO1 (stereo not given in full)	?	i	i	i	?	nt
CCc1ccc(/C=C2/SC(N3CCOCC3)=NC2=O)cc1	i	i	i	-50.3	?	nt
Cc1cc(F)ccc1NCc1ccccc1-c1nnc(-c2ccccc2Cl)o1	?	nt	nt	nt	21µM	i[12.3 µM]
CCc1nn2c(=O)cc(COC(=O)c3cccc(NC(=O)CCc4ccccc4)c3)nc2s1	?	nt	nt	nt	6.51µM	i
CC(c1nccs1)N(C)c1nc2nonc2nc1N(C)C (stereo not given)	i	i	i	i	i	i
O=C(O)COCC(=O)N1CCN(C2c3ccccc3-c3ccccc32)CC1	i	i	i	i	i	i
Cn1ncc2c(NCc3cccc(Cl)c3)ncnc21	14.6µM	nt	nt	nt	?	i
O=C(Nc1cc(Cl)cc(Cl)c1)N[C@@H]1CC[C@@H](CCNS(=O)(=O)c2cccc(F)c2)O[C@@H]1CO	?	nt	nt	i	16µM	nt
COc1ccc(NC(=O)CSC2=C(C#N)C(c3ccco3)C(C(=O)Nc3nc4ccccc4s3)=C(C)N2)cc1 (stereo not given)	?	nt	i	i	?	nt
Cc1ccc(NC(=S)NCCN(C2CCCCC2)C2CCCC2)cc1	?	i	i	i	?	i
CCC(=O)N1CCc2cc(S(=O)(=O)CCC(=O)N3CCN(c4ccccc4Cl)CC3)ccc21	18µM	nt	nt	nt	?	i
CC(=O)c1cccc(-c2ccnc3c2CC(C(=O)Nc2ccc(Cl)c(C(F)(F)F)c2)O3)c1 (stereo not given)	21µM	nt	nt	i	?	nt

Bioassay records from PubChem BioAssay.
